Measurements: PubChem BioAssay AID1508600 (Functional Genomics Laboratory (NCATS/FGL), 2020)
Among all 53,000 sequences or so, about 3,700 (7%) were called active. The entries come from a sample that favours actives as a whole. A number with no mark means an inactive call.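 Rule for the calls: active = gene knockdowns whose robust z-score for IL-1 alpha signal is at least 2 or at most -2, so actives lie on both sides; inactive = the rest.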

Test: Components of the Cytosolic LPS Sensing Pathway: Gene Identification via Genome-wide siRNA Screen;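 note: robust z of the log signal after scaling to non-targeting control siRNA wells of the plate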
Settings: RAW264.7 macrophages, IL-1a HTRF, actives lie on both sides, screened at 100 nM (by protocol), cells primed 5 h with Pam3CSK4 first
How it was run: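 Using IL-1a HTRF as read-out, the screen measured release from RAW264.7 cells after 48h siRNA knockdown (100 nM), 5 h Pam3CSK4 priming and 24 h cytosolic LipidA. Values were expressed relative to negative-control wells as robust z-scores.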

Row | Sequence | z-score
1 | GGGUUUUCUCAUUGUCUUUTT against Rce1 | -1.91
2 | GGAAACCUACCAAGAAACGTT against Fam234a | -0.293
3 | GAAGAUUAUCCAUUGCCCGTT against Lce1h | 0.689
4 | GGAUUCUGAAAUCAGUGCUTT against Capn8 | 1.52
5 | ACCUGAAUUUGGUGACUGATT against Rdh18-ps | 0.368
6 | GGUUUUGAGAAGAUAACUCTT against Zfp236 | 0.67
7 | GCCAGGUUUUCUCCAUAGATT against Tmem44 | -0.841
8 | GGCUCACGAGGAACUAAAUTT against Ift52 | 0.115
9 | CCCUUUACAUUACUCUAGCTT against Olfr715 | 0.141
10 | GGAUUUCCUGUUCUUUCUATT against Prmt5 | 0.168
11 | GGCUACGCCCACAAAAGCUTT against H1f6 | -2.26 (active)
12 | AACUGUACAUUGAAGCAGATT against Cstf3 | 0.391
13 | GGAGUUUGGGAACACUUUGTT against Apoc1 | 0.617
14 | GGUUGCCAAUGACACUCGGTT against Trak2 | -0.342
15 | GGCUUGCAUAUCUAUUGGATT against Map2k6 | 2.61 (active)
16 | GGAGCCAAGUGUGAUUACATT against Pias3 | 6.29 (active)
17 | GGCGGGUAGAUAUCAUGGGTT against Stn1 | 0.902
18 | GGUAUCUACCAGUACGAGATT against Izumo4 | -1.59
19 | GGAACAGUUCCUUGUGGUUTT against Uqcrh | 0.935
20 | CCCUUUCCUAUGCAUUUGCTT against Olfr851 | 0.97
21 | GGGAUUCUGUCUGCACUGUTT against Olfr1145 | -2.51 (active)
22 | CCUUAGGAUAGAAACAAAGTT against Mypn | 1.01

Row | Sequence | z-score
23 | CCACGUCCUCUACUUGUAUTT against Nmbr | -0.813
24 | GCAUCAUUAAGUGCUACCGTT against Pcdhac2 | -0.263
25 | GGAUUUGUUGGAAAUUGGATT against Anks1b | 0.132
26 | GGAACACGAAUCAUUUAUGTT against Eif4ebp2 | 0.351
27 | GGAUGACCAUGAAAGCUGUTT against Vps13b | 1.87
28 | GCAGAAAUGUCCAUCCAAATT against Sprr2k | 2.36 (active)
29 | GCCAAGUGCUACAACAUCCTT against Ifitm5 | -0.64
30 | GGAUCUGAUCCAGACUUCUTT against Ndrg1 | 2.05 (active)
31 | GGAGAAGCUGCUGGCAGAATT against Trub1 | -1.15
32 | GGCACACACUCCCUGACAATT against Cst3 | -0.863
33 | CCGAAUUGAAAUCACAAGCTT against Nup43 | -1.31
34 | GGGAAAAGAGAGUGGUGUATT against Rab27a | -0.26
35 | CCAUAGUUUUGGUUACCAATT against E330037G11Rik | -0.213
36 | GGCAUUUCGUGGAUCACCGTT against Mtg2 | -1.56
37 | CCAGGAUCAAAGAACUUAUTT against Olfr1424 | -3.39 (active)
38 | GGAGAUUGGAUCCCGAAACTT against Pxn | -0.431
39 | GGAAGAAGGAAGGUUCAGATT against Strm | -0.581
40 | CGUAGCUGUAAUUCUUCAGTT against Pcdhgb2 | 2.02 (active)
41 | GCGAUAUGACAGACUCUUCTT against Csrnp1 | 1.79
42 | GCUCUGAAAUGUCUCUCCATT against H2-D1 | -0.613
43 | CGCACUGGAUAAUAUCAGCTT against Dok5 | 0.0135
44 | GGUGUCAUCCCUGAAAGAGTT against Tert | 0.0314

Row | Sequence | z-score
45 | GGGAAGUGCAUGCUCAUCUTT against Smarcal1 | -0.187
46 | GGCAUGUCCAAGGAAUACUTT against Snrpg | -1.4
47 | CCUAUACCCUGGAAAGGCATT against Pigz | 1.59
48 | GGUCUUAUGUAAGUGGUAUTT against Ociad1 | -2.03 (active)
49 | CCAUGAAGAACAAGAAAACTT against 1700010D01Rik | 0.239
50 | GGUAAAAAAUGCUUUCAACTT against Olfr1008 | 0.696
51 | GGAGCUGAAGAUCAAGGAGTT against Pkn3 | -0.849
52 | GGUAACUGAUUGCUUAGAUTT against Smndc1 | 0.836
53 | CGUGAUUGAAUCUCAGGAGTT against Spata24 | -2.14 (active)
54 | GGGUAUAGAAUGAUUAUGGTT against Ly6g2 | -2.39 (active)
55 | GGUGAAAUUGCUCAGAUAATT against Narf | 0.387
56 | GGGAGGAAAUUAAAUUUCATT against Hif1an | -0.223
57 | GUCUUCCCUCAUCCUUUGATT against Cox8a | 0.902
58 | GGUUGAUCUAAUGAUUGUGTT against Ccdc34 | 2.5 (active)
59 | GGCUGACUCGCUUUCACCATT against Efna2 | 0.522
60 | GGAGAAGUUUGAAGAGAUGTT against Cct5 | -2.24 (active)
61 | GGCCAUACGCAAGCUCAAGTT against Rtl5 | -2.96 (active)
62 | GGCAGCUAUUGCUCUGGAATT against 5730596B20Rik | -0.293
63 | GGAGAGUCCAGUUUCCAUUTT against Rnf113a1 | 1.44
64 | GGUCACUCAAAGAAUUAUGTT against Srr | -1.05
65 | GGGCCAGCAAGGAAAGAAUTT against Pitx2 | -1.37
66 | CCUUUGGUAAUCUCCAAAATT against Amph | 0.862

Row | Sequence | z-score
67 | GGCUCUCAUCCAUCUCCUUTT against Olfr715 | -1.79
68 | GGCAGAAGCCUAAAACGGUTT against Nudt2 | 0.00394
69 | GGGAAUUCUAUUCAACACUTT against Rps6ka5 | -0.478
70 | CCACUGUGCAAGAAGCACGTT against Ldb3 | -0.129
71 | CCCUGUUAUUAUCUUGAUUTT against Arv1 | -1.16
72 | GGUUCCUCAUUUGUAGAUGTT against D830050J10Rik | -1.19
73 | GCCUUACUACUACAACAACTT against Prpf40b | 2.08 (active)
74 | GGAUAUGGAAGAAGUUGUGTT against Olfr1089 | -2.2 (active)
75 | GGACUUCAUGGCUAGUUUCTT against B4galt4 | -0.14
76 | GGAUCUGGAUACUUUUCCATT against Arhgap22 | -2.09 (active)
77 | GGCUCUUGCUUUAGUAUUCTT against Ly9 | 0.99
78 | GGGUGAUAAAAUUCAGAUUTT against Gpr88 | 2.07 (active)
79 | GCGGAUUAACCUCUGUGGCTT against Igfl3 | 0.244
80 | GGUUGCAUCACAGCGUAUATT against Phlpp1 | 0.759
81 | GCUCCUACAAAACAUCCGATT against A130079P16Rik | -2.12 (active)
82 | GGACAGAGCGUGCACUAGATT against Slc66a1 | -1.32
83 | GGAGGUAAAGAUCAUGUCATT against Ddr1 | -1.39
84 | GCGAAAUCCUGGGCUACUCTT against Dyrk4 | -0.32
85 | GCUCUACCGUUAAGUUAUUTT against Eif4e2 | 0.499
86 | GCAGAAGGUACUACUAUCGTT against Rcsd1 | 0.669
87 | GCAUUAGAACAAAGGAUGCTT against Rps19 | 0.278
88 | GCAAGAAGCCUGCCAAUAUTT against Etd | 2.05 (active)

Row | Sequence | z-score
89 | GGUGGUAUCUGUAUUCUAUTT against Olfr1106 | 2.6 (active)
90 | GGUUCUCAUCAUUUCAACUTT against Sh3bgrl | -1.61
91 | GGUGUUGAAAGUCAUUGUGTT against Med27 | -0.196
92 | GGGCUGGUCAUUUACUAAGTT against Cdh22 | 1.32
93 | GCCUGUAUAGAUGCUAUUCTT against Setd1a | -0.894
94 | GGAUAAGAGGGUGAAGUCATT against Cdyl2 | -1.06
95 | GGCCACUGAUCAACUAAAGTT against Zfp110 | 2.27 (active)
96 | GGAGAAAGGUUUUGUUAUGTT against Gtf2h2 | 1.5
97 | GGUCAUGAUCAAGACACAUTT against Tmem63c | 0.371
98 | GGGACAGAUACUAAACUCUTT against Wfdc2 | 3.49 (active)
99 | GCUUAUAAAAGACUUACUGTT against Sec24b | 0.414
100 | GGCCCUGACAGAGGAAAAATT against Impa2 | -1.16
101 | GGGAAGAAAUCAACGAUAATT against Gpa33 | -0.0673
102 | GGAGCUAAGUGAUUUUAGATT against Mtf1 | 0.403
103 | GCAGUUGGCAGGCUAAAAATT against Mff | 1.98
104 | GGGAUCGUCCAGAUCUAAUTT against Apobec3 | -0.982
105 | GGCACACACUGAUUUUUUUTT against Cops2 | 0.0987
106 | GCUAAUCCAGGACUGUUUATT against Trim14 | -1.66
107 | GGACGAAGACACCAAAGUGTT against Camk2a | -1.31
108 | CCAGGAGUCGAGUGAUGGUTT against Rtl1 | 0.886
